# Among all 410,000 compounds or so, about 310 (0.076%) were called active. Roughly 2% stayed inconclusive and do not appear here. The entries come from a sample that favours actives as a whole. Values without a mark were called inactive. Calls follow the shape of the dose curve; as a rule, active = well fitted activation curve with a large enough effect; inconclusive = small, poorly fitted or top-dose-only effect, or another doubt; inactive = no such curve, though single readings can be large or run the other way.
# Biological target: Parathyroid hormone/parathyroid hormone-related peptide receptor (Homo sapiens) (UniProt Q03431)
# Sequence (Q03431 whole entry, looked up): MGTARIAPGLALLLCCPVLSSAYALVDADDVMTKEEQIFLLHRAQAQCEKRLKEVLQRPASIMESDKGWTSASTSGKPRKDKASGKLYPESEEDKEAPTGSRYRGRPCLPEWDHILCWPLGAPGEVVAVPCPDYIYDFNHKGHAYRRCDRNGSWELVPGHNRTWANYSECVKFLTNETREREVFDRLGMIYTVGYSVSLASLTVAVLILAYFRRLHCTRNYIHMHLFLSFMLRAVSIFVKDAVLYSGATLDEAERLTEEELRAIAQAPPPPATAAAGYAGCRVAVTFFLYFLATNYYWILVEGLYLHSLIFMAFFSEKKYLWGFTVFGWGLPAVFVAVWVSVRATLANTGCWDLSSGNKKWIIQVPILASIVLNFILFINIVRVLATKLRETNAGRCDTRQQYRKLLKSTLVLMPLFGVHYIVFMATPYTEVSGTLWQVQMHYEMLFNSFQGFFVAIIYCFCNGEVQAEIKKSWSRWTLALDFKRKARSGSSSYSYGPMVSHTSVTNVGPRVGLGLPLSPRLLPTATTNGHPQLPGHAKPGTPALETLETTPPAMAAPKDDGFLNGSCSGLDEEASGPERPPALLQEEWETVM
# Assay: qHTS for PTHR1 Agonists: Primary Screen; also: nearly all actives have a fitted effect of over 55% in size
# Details: HEK293 GP2 PTHR1 cells, GloSensor cAMP luminescence, 1 h; series mostly up to 115 µM; activation: at the top concentration
# Text: The goal of the proposed studies is to discover new compounds that act as potent agonists on the parathyroid hormone receptor type-1 (PTHR1). The PTHR1 plays critical roles in maintaining blood calcium and phosphate levels, as well as in controlling bone remodeling. PTHR1 agonists could thus be useful for treating diseases such as hypoparathyroidism and osteoporosis. In the former disease, an agonist drug would help maintain normal blood calcium and phosphate levels under conditions of parathyroid hormone deficiency. In the latter disease, an agonist drug would stimulate new bone formation and thus reduce the risk of fracture, under conditions of bone fragility, as occurs in aging.
# To that end, we performed a quantitative high-throughput screening (qHTS) of the Molecular Libraries Probe Centers Network (MLPCN) compound libraries at the NIH Chemical Genomics Center (NCGC) for the parathyroid hormone receptor type-1 (PTHR1) using a unique HEK-293-derived cell line (GP2) that expresses the PTHR1 and a glosensor cAMP reporter construct.
# NIH Molecular Libraries Probe Production Centers Network [MLPCN]
# NIH Chemical Genomics Center [NCGC]
# Assay Submitter (PI): Thomas Gardella, Massachusetts General Hospital
# 4 microL are dispensed into a 1536-well micro plate to yield 3,000 cells/well. The plates are then incubated overnight, after which 4 microL of 0.5 mM of BIoTium Luciferin plus 0.5 mM IBMX are added. They are then incubated at 37 degree for one hour before 23 nL of compounds are added through pinning and then incubated at 37 degree again for another hour. After the plates are kept at room temperature for 15 min before they are read on the ViewLux to measure luminescence.
# Potency is read from the fitted curve at half-maximal effect.
SMILES,activation [%],outcome,Potency
CC1=C(c2ccc(C)c(C)c2)S(=O)(=O)NC1=NCc1ccccc1Cl,-38.2,,
CCCN1CCN(CCCNC(=O)Cn2nc(CC)n3c(cc4occc43)c2=O)CC1,11.6,,
O=c1c2cccnc2n(Cc2cccc(F)c2)c(=O)n1Cc1ccccc1Cl,,inactive,
Cc1ccc(SCC(=O)Nc2ccc3oc(-c4ccccc4F)nc3c2)cc1,-7.35,,
Cc1ccc(CN2COc3cc(C)c4c(oc(=O)c5ccccc54)c3C2)cc1,-9.61,,
CN1C(=O)c2ccccc2Sc2ccc(NC(=O)Cc3ccc(Cl)cc3)cc21,-73.4,,
Cc1ccc(C)c(N2CCN(c3ccc4cc(S(=O)(=O)N5CCC(C)CC5)ccc4n3)CC2)c1,,inactive,
COc1ccc2c(c1)c(=O)c(C(=O)c1ccccc1)cn2CC(=O)Nc1ccc2c(c1)OCCO2,,inactive,
CCOC(=O)c1c(NC(=O)Cc2coc3ccc(CC)cc23)sc2c1CCC2,-14,,
Cn1c(COc2ccccc2C(C)(C)C)nc2ccccc21,-14.1,,
COc1ccc(-n2nc(C(=O)NCCc3ccc(Cl)cc3)c3c4ccccc4n(C)c3c2=O)cc1Cl,,inactive,
Cc1cc(C)cc(NC(=O)CSc2nc(=O)n(CCN3CCOCC3)c3c2CCC3)c1,-21,,
COc1ccccc1C(=O)Nc1c(C(=O)N(C)Cc2ccccc2)sc2nc(C)c(Cl)c(C)c12,-3.73,,
Cc1ccc(Cc2cnc(N)s2)o1,,,3.55 µM (active)
CCCCn1c(SCC(=O)N2CCCC2=O)nc2cc(S(N)(=O)=O)ccc21,,inactive,
O=S(=O)(NCC(c1ccco1)N1CCOCC1)c1cc(F)ccc1F (stereo unspecified),,inactive,
CC(=O)c1ccc(NC(=O)C2CCN(S(=O)(=O)c3c(C)noc3/C=C/c3ccc(C)cc3)CC2)cc1,-33,,
CCN(CC)C(=O)CSc1nc2cc3c(cc2c(=O)n1CCCC(=O)NCc1ccc2c(c1)OCO2)OCO3,-15.7,,
COc1ccc(C2(Nc3cccc(F)c3)C(=O)c3ccccc3C2=O)cc1,-29.1,,

SMILES,activation [%],outcome,Potency
CCOC(=O)C1CCN(c2nc3c(S(=O)(=O)c4ccc(CC)cc4)nnn3c3ccc(Cl)cc23)CC1,-39.7,,
CCOc1ccc(C2C(C(=O)Nc3ccc(Cl)cc3)=C(C)Nc3nc(C(F)(F)F)nn32)cc1 (stereo unspecified),,inactive,
COc1ccc(Cn2cc(C(=O)c3ccc(C)cc3)c(=O)c3cc(OC)c(OC)cc32)cc1,-51.3,,
Cc1ccc(CCNC(=O)C2CCN(c3nnc(-n4cccc4CNc4ccc(C)cc4)s3)CC2)cc1,1.18,,
COc1ccccc1C(=O)OCc1cc(=O)n2nc(-c3cccs3)sc2n1,,inactive,
CC1CCCN(c2csc3ccc(F)cc3c2=O)C1 (stereo unspecified),,inactive,
Cc1ccc(Cn2c(C)c3cnn(CC(=O)NCc4ccccc4)c(=O)c3c2C)cc1,,inactive,
Cc1ccccc1-c1nc2scc(CCNC(=O)C(=O)Nc3ccc(F)cc3F)n2n1,-0.325,,
CCCCN(C)CCCNC(=O)CN1N=C(c2ccc(OC)cc2)CCC1=O,,inactive,
CC(C)CN(Cc1c(O)ccc2c(=O)c(-c3ccccc3)coc12)CC(C)C,,,35.5 µM (active)
COc1ccc2c(c1)c(N1CCCC1=O)c(C(=O)Nc1ccc(OC)c(Cl)c1)n2C,-20.4,,
CSc1nc(-c2ccc(F)cc2)nc2c1Cc1c(CO)cnc(C)c1O2,-3.85,,
COc1cccc(NC(=O)N2CCN(C(=O)c3nsc4ccccc34)CC2)c1,-1.57,,
CCCCSc1ncnc2c1sc1nc(N3CCOCC3)c3c(c12)CCCC3,,,79.4 µM (active)
Cc1cc(C)cc(NC(=O)CCCc2nc(-c3ccccc3Cl)no2)c1,,inactive,
CCC1=Nc2cc(C(=O)NCCCOC(C)C)ccc2Sc2ccc(C)cc21,,inactive,
c1ccc(CSc2ncnc3c2sc2nc(N4CCOCC4)c4c(c23)CCCC4)cc1,,inactive [at 57.5 µM],
NS(=O)(=O)c1ccc(CCNC(=O)CCCCCn2c(=O)[nH]c3ccccc3c2=O)cc1,,inactive,
Cn1c(=O)[nH]c(=O)c2c1nc(NCCc1ccccc1)n2Cc1ccc(F)cc1,,inactive,

SMILES,activation [%],outcome,Potency
CC(C)c1ccc(NC(=O)c2ccc(Cn3nc(N4CCN(c5ccccc5)CC4)ccc3=O)o2)cc1,-7.89,,
Cc1ccc(C)c(N2CCN(C(=O)CN3C(=O)COc4ccc(S(=O)(=O)N5CCCCCC5)cc43)CC2)c1,7.52,,
COC(=O)c1cc(NC(=O)CCc2c(C)nc3c4c(C)cc(C)nc4nn3c2C)cc(C(=O)OC)c1,-11.5,,
COc1ccc(CNc2nc(-c3ccc(Cl)cc3)cc(C(F)(F)F)n2)cc1,,inactive,
Cc1ccccc1CSc1nc2c([nH]c3ccccc32)c(=O)n1C,,inactive,
O=C(O)c1ccc(CSc2nc3cccnc3n2Cc2cccc(F)c2)cc1,-22.9,,
CC(CCCc1ccccc1)NC(=O)c1nn(-c2ccc(Cl)cc2)nc1CO (stereo unspecified),-11,,
Cn1c(=O)sc2cc(NS(=O)(=O)c3ccc(C(C)(C)C)cc3)ccc21,,inactive,
Cc1ccc(NC(=O)CN2C(=O)CC(C)Sc3ccccc32)c(C)c1 (stereo unspecified),,inactive,
CCN(C(=O)Cn1cnc2sc(C)c(S(=O)(=O)N3CCN(c4ncccn4)CC3)c2c1=O)c1ccccc1F,-22.9,,
CCOc1ccccc1CNC(=O)Nc1cn(CC(C)C)c(=O)c2ccccc12,,inactive,
CCc1nn(CC(=O)N2CCN(c3ccc(Cl)cc3)CC2)c(=O)c2cc3occc3n12,-30.1,,
COc1ccccc1C(=O)NCCn1cc(SCc2ccccc2Cl)c2ccccc21,,inactive,
CCCC12CN3CC(CCC)(CN(C1)C3c1c[nH]c3ccc(OC)cc13)C2=O (stereo unspecified),,inactive,
CCOc1ccc(N(Cc2ccccc2)C(=O)c2nc(S(C)(=O)=O)ncc2Cl)cc1,-96.5,,
Cn1c(=O)c(C(=O)O)nn(-c2ccccc2)c1=O,,inactive,
CCOc1ccc(CNC(=O)C2CCCN(S(=O)(=O)N(CC)c3ccc(OCC)cc3)C2)cc1 (stereo unspecified),-6.06,,
CCOCCCNC(=O)c1cn(CC)c2ccc(S(=O)(=O)N3CCc4ccccc4C3)cc2c1=O,,inactive,
